Screening results as filed in PubChem.
Rows were chosen to be rich in hits. Some 8.1% of all compounds tested hit in one or more screens of this group.
ELG1 DNA repair: blocks ELG1-dependent DNA repair in HEK293T cells; Potency, µM (highest dose often 46.1 µM), actives largely listed as inhibitors; actives 2.3% (n = 330,000); HEK293T ELG1-luciferase reporter, luminescence, 16 h; DNA damage induced by 5-fluorouridine; further: nearly all actives have a fitted effect of over 55% in size
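Cells (2,000 per well) received 5-fluorouridine plus test compound or DMSO and were incubated 16 hr at 37 °C, 5% CO2. Luciferase activity was read by luminescence 30 min after ONE-Glo addition; signal suppression marked inhibition of damage-induced ELG1 function.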
SW480 rereplic: inducers of DNA re-replication in SW480 colon cancer cells; SW480 DNA re-replication, Hoechst DNA content imaging, 48 h; Potency, µM (highest dose often 46.1 µM), usual class: activators; actives 1.8% (n = 340,000); AID 624297; further: nearly all actives have a fitted effect of over 55% in size
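Per well, 250 cells were exposed to pinned compound for 48 hr. Nuclear DNA was visualised with Hoechst (40 min, 37 C) and total object intensity recorded by fluorescence scanning.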
KB-3-1 tox: KB-3-1 parental cell cytotoxicity; KB-3-1 viability, CellTiter-Glo ATP luminescence, 72 h; Potency, µM (titrated, usually from 46.1 µM), actives largely listed as cytotoxic; actives 1.4% (n = 400,000); AID 1347075; further: nearly all actives have a fitted effect of over 60% in size
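KB-3-1 parental drug-naive adenocarcinoma cells in DMEM/10% FBS, incubated 72 h at 37 C with pin-transferred compounds across a concentration series. Viability by CellTiter-Glo luminescence; concentration-response curves fitted after normalization.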
KB-V1 cytotox: kills drug-selected multidrug resistant KB-V1 cells; KB-V1 MDR cells viability, CellTiter-Glo, 72 h; Potency, µM (highest dose often 46.1 µM), hits mostly cytotoxic; actives 3.4% (n = 400,000); AID 1347076; further: nearly all actives have a fitted effect of over 60% in size
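Potencies derive from concentration-effect curves fitted to normalized luminescence (CellTiter-Glo) of KB-V1 cells treated for 72 h at 37 degrees C in phenol-red-free DMEM containing 10% FBS.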
MCF10A rerep: induces DNA re-replication in MCF 10a normal breast cells; MCF 10A DNA re-replication, Hoechst nuclear intensity, 48 h; AID 624296; Potency, µM (series often up to 46.1 µM), usual class: activators; actives 2.9% (n = 350,000); further: nearly all actives have a fitted effect of over 50% in size
A number is an active result; - = inactive; ? = inconclusive; . = no result given; [ ] = dose if it differs, or a comment. The call rests on the fitted dose curve; in most records, active means well fitted curve in the direction sought with a large enough effect; inconclusive means small, poorly fitted or top-dose-only effect, or another doubt; inactive means no such curve, though single readings can be large; an effect the other way counts as inactive or inconclusive.

SMILES	ELG1 DNA repair	SW480 rereplic	KB-3-1 tox	KB-V1 cytotox	MCF10A rerep
COC(=O)c1ccc2nc(-c3ccccc3)c(Cc3ccsc3)n2c1	.	.	?	-	.
N#CC(C#N)=c1ccc2c(c1)NC1(CCCCC1)N=2	?	13µM	?	?	?
CC(=O)Nc1ccc(NC(=O)c2ccc(Cl)c(S(=O)(=O)N3CCc4ccccc43)c2)cc1	.	-	-	-	-
Cc1ccc(CCC(=O)Nc2ncc(Cc3cccc(Cl)c3Cl)s2)o1	-	1.16µM	0.116µM	0.517µM	?
OC(CNC1CCCC1)COc1ccc(-c2ccccc2)cc1 (stereo not given)	-	?	21µM	?	?
O=C(NCC1CCCO1)C(=O)NCC(c1ccco1)N1CCN(c2ccccc2)CC1 (stereo not given)	-	?	-	21µM	-
O=C(Nc1ccc2nc3n(c(=O)c2c1)CCCCC3)c1ccccn1	?	-	-	-	-
c1cncc(CNc2ncnc3sccc23)c1	20.6µM	-	-	-	-
O=C(c1ccc(F)cc1)N1CCN=C1c1ccccc1	-	13µM	-	-	?
COc1cc(-c2nnc(-c3ccco3)o2)ccc1OCc1ccccc1	-	-	?	4.1µM	-
Cc1cc(N2CCOCC2)nc2ccc(NC(=S)NCCC(C)C)cc12	?	-	-	-	?
CCN1CCc2c(sc(NC(=O)c3cc4ccccc4cc3OC)c2C(N)=O)C1	-	12µM	?	-	18µM
Cc1ccc(OCCNC(=O)c2ccc3c(c2)OCO3)cc1	?	-	-	-	-
Cc1ccc(S(=O)(=O)N2CCOCC2)cc1NC(=O)CNCc1ccc(Cl)cc1Cl	23µM	-	-	-	-
Cc1ccccc1OCC(=O)Nc1ccc2oc(-c3ccc(F)cc3)nc2c1	.	.	-	-	.
CCOP1(=O)OCC2OC(n3cnc4c(N)ncnc43)C(O)C2O1 (stereo not given)	-	-	-	-	15µM
O=C(Nc1ccc(NC(=O)c2sc3ccccc3c2Cl)cc1)c1ccco1	?	?	-	-	11.6µM
COc1ccc(C2(C(=O)N3CCC(n4nc(-c5ccccc5)oc4=O)CC3)CC2)cc1	-	-	-	-	-
O=C(C1=C[C@@H](c2ccccc2)C[C@@H](OCCCCO)O1)N1CCN(Cc2ccc3c(c2)OCO3)CC1	-	-	-	-	-
CN(N=Nc1ccccc1C(=O)O)C1CCCCC1	.	.	-	-	.
CCOC(=O)N1CCN(C(=O)C(C)N(c2ccccc2)S(C)(=O)=O)CC1 (stereo not given)	-	-	-	-	-
O=C(c1ccc(=O)n(Cc2ccccc2)n1)N1CCN(C/C=C/c2ccccc2)CC1	16µM	-	?	-	-
O=C(NCc1ccco1)c1cccc2ccccc12	-	-	-	-	-
CCn1c(SCC(=O)Nc2ccc(N3CCOCC3)cc2)nnc1-c1ccc(OC)cc1	-	-	-	16.4µM	-
COc1cccc(/C=C/C(=O)c2ccc(NS(=O)(=O)c3ccc(C)cc3)cc2)c1	?	?	-	?	5.8µM
SMILES	ELG1 DNA repair	SW480 rereplic	KB-3-1 tox	KB-V1 cytotox	MCF10A rerep
Cc1ccc(Nc2ccc(C(=O)O)cc2N)cc1	?	-	-	-	-
COc1cccc(N(CC(=O)N2CCOCC2)S(C)(=O)=O)c1	-	-	-	-	-
Cc1cccnc1NC(=O)c1ccc(NS(=O)(=O)c2ccc3[nH]c(=O)[nH]c3c2)cc1	-	-	-	-	-
CCN(CC(=O)Nc1cc(Cl)cc(Cl)c1)CC(=O)NC1CCS(=O)(=O)C1 (stereo not given)	-	-	-	-	-
CC(=O)OCC1O[C@@H](O[C@@H]2C[C@H]3C(C)(C)[C@H](OC(C)=O)CC[C@]3(C)[C@H]3CC[C@]45C[C@]4(CC[C@H]5[C@@H](C)C[C@@H](O)[C@H](O)C(C)(C)O)[C@@]32C)[C@H](O)[C@@H](O)[C@@H]1O (stereo not given in full)	?	21µM	.	.	7.3µM
O=C(Nc1cc(Cl)cc(Cl)c1)C(c1ccccc1)N1CCCCC1 (stereo not given)	-	-	?	?	-
O=[N+]([O-])c1ccc(N/N=C/c2ccccc2)c(F)c1	?	?	-	?	5.8µM
COCCNC(=O)/C(C#N)=C/c1cn(CC(=O)NCc2ccco2)c2ccccc12	-	-	-	-	-
Cc1ccc(-c2cc3nc(-c4ccccc4)cc(N4CCOCC4)n3n2)cc1	?	?	-	-	16µM
COc1ccc(N2CCN(CC(O)COC(c3ccc(F)cc3)c3ccc(F)cc3)CC2)cc1 (stereo not given)	?	?	-	-	-
O=C(Nc1ccc2oc(-c3ccncc3)nc2c1)c1ccccc1Cl	.	.	-	?	.
Cc1onc(-c2ccccc2Cl)c1C(=O)OCC(=O)N1CCN(c2ccccc2)CC1	-	-	-	8.2µM	?
Cc1onc(-c2ccccc2Cl)c1C(=O)N1CCN(c2nc3ccccc3s2)CC1	13µM	-	?	-	-
CN(C)Cc1c(O)ccc2c(-c3ccccc3)cc(=O)oc12	?	-	-	-	-
Clc1ccccc1-c1nn2c(-c3ccncc3)nnc2s1	10.3µM	-	-	?	-
COc1ccccc1N1CCN(CCCNC(=O)C2CCCN(c3ncnc4c3nc3n4CCCCC3)C2)CC1 (stereo not given)	12µM	-	-	-	-
O=C(OCc1ccccc1)N(CCCCN(CCCNCc1ccccc1)C(=O)OCc1ccccc1)CCCNCc1ccccc1	.	?	16.4µM	?	5.8µM
Cn1c(N)c(C(C[N+](=O)[O-])c2c(F)cccc2Cl)c(=O)n(C)c1=O (stereo not given)	?	16.4µM	?	-	?
C/C(Cl)=C\Cn1c(N2CCCC2)nc2c1c(=O)n(C)c(=O)n2C	-	-	-	-	-
CCc1nn2c(=O)c(S(=O)(=O)Nc3ccc(C)cc3C)c(C)nc2s1	.	.	-	?	.
COc1ccccc1CN(C(=O)CNC(=O)c1ccco1)C(C(=O)NCC1CCCO1)c1ccc(OC)c(OC)c1 (stereo not given)	-	-	-	?	-
COc1ccc(CCNC(=O)CC2C(=O)NCCN2CC(C)(C)C)cc1 (stereo not given)	-	-	-	-	-
O=c1[nH]c(/C=C/c2ccc(Br)cc2)nc2ccccc12	?	-	-	-	?
Cc1cc(OCC(=O)Nc2ncn[nH]2)ccc1Cl	?	-	-	-	-
COc1ccccc1NC(=O)C(C(C)C)N1C(=O)c2ccccc2C1=O (stereo not given)	-	-	-	-	-
SMILES	ELG1 DNA repair	SW480 rereplic	KB-3-1 tox	KB-V1 cytotox	MCF10A rerep
COc1ccccc1-c1nnc2sc(-c3cc4ccccc4o3)nn12	-	2.59µM	0.517µM	?	2.91µM
CCc1cccc(C)c1NC(=O)C1CCCN(S(=O)(=O)c2cccc3nsnc23)C1 (stereo not given)	.	.	-	-	.
COc1ccc(S(=O)(=O)c2nnn(-c3cccc(OC)c3)c2N)cc1	?	-	-	?	-
COC(C[C@H]1O[C@@H]1C(=O)[C@H](C)OCc1ccccc1)OC	.	?	-	?	-
CN(C)S(=O)(=O)c1ccc2c(c1)Cc1cc(S(=O)(=O)N(C)C)ccc1-2	2.31µM	-	-	-	-
COCCCNC(=S)N(Cc1ccccc1)Cc1ccccc1	-	-	-	18.4µM	-
